Assay [1] in a line: Primary qHTS to identify inhibitors of SARS-CoV-2 cell entry (AID 1645846). Also: nearly all actives have a fitted effect of over 45% in size. The note with it: SARS-CoV-2 pseudovirus cell entry assay, luminescence. Summed up: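 HEK293-ACE2 (Expi293F, stable hACE2), 1500 cells/well, o/n 37C; cpd 23 nL pin, 1 h; MLV-PP w/ SARS-CoV-2-S (Wuhan-Hu-1, Δ19 C-term); 48 h 37C; Bright-Glo luminescence; normalized vs S-PP and bald PP.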
Assay [2] in a line: Cytotoxicity counterscreen for inhibitors of SARS-CoV-2 cell entry (AID 1645845). Also: nearly all actives have a fitted effect of over 50% in size. As to activity change, negative = cytotoxicity: % is scaled to controls: 0 for no effect and ±100 for the full control effect. The note with it: cell viability (SARS-CoV-2 entry assay cells); series mostly up to 57.1 µM. In a few lines:
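Counterscreen run in the same HEK293-ACE2 line as the pseudotyped-particle entry assay, without particles. Viability after 48 h at 37 C was read as ATP luminescence, scaled between cell-containing and cell-free wells.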

A short description of assay [3]: Primary qHTS for inhibitors of nuclear receptor binding SET domain protein 2 (NSD2) in an isogenic RCH-ACV NSD2 p.E1099K mutant (9B) (AID 1645876; active = well fitted curve in the direction sought with a large enough effect; an effect the other way counts as inactive or inconclusive; also: % is scaled to controls: 0 for no effect and ±100 for the full control effect; nearly all actives have a fitted effect of over 70% in size). As to conditions: RCH-ACV NSD2 E1099K (9B) viability, CellTiter-Glo, 72 h; series mostly up to 44.9 µM. For orientation: In qHTS, concentration-response curves come from the screen itself.
Assay [4] in a line: Primary qHTS for inhibitors of nuclear receptor binding SET domain protein 2 (NSD2) in an RCH-ACV wild type WT cells (2C) (AID 1645877; active = well fitted curve in the direction sought with a large enough effect; an effect the other way counts as inactive or inconclusive; also: % is scaled to controls: 0 for no effect and ±100 for the full control effect; nearly all actives have a fitted effect of over 70% in size). As to conditions: RCH-ACV (leukaemia line) NSD2 WT (2C) viability, CellTiter-Glo, 72 h; series mostly up to 44.9 µM.
Assay [5] is described as follows: VSVG counterscreen qHTS to identify inhibitors of SARS-CoV-2 cell entry (AID 1645847). Also: potency is read from the fitted curve at half-maximal effect; nearly all actives have a fitted effect of over 65% in size. The note with it: VSV-G pseudotyped particle entry, luciferase; series mostly up to 57.2 µM. Summed up: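 Expi293F/hACE2 cells, overnight plating; cpd 1 h, 37C/5% CO2; + VSV-G PP (MLV pseudotyping), 48 h; supernatant removed, Bright-Glo luciferase read. Norm: VSV-G PP and bald PP wells.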

The next assay has as its target Papain (Carica papaya) (UniProt P00784). The assay is described as follows: Primary qHTS assay for inhibitors of the protease papain (AID 1645873; active = well fitted curve in the direction sought with a large enough effect; an effect the other way counts as inactive or inconclusive;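 also: papain turnover of Z-FR-AMC read as the AMC fluorescence gain over 10 min; % is scaled to controls: 0 for no effect and ±100 for the full control effect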). As to conditions: papain Z-FR-AMC cleavage, AMC fluorescence; series mostly up to 49.8 µM.
The mark [6] stands for this setting: activity change, negative = inhibition: at 57.1 µM (top of the series) unless noted, series mostly up to 57.1 µM.

SMILES strings stand for the structures. Several values for one entry are separate records, joined by “and”; a condition that tells them apart may be missing. Identical values can stand only once. Entries after “also recorded” stand apart in the source; their conditions may differ. Results filed as inconclusive are left out. Activity calls are given as the source filed them. Unless noted, calls follow the shape of the full dose curve.

Chain of Papain (Carica papaya) (P00784 whole entry, looked up): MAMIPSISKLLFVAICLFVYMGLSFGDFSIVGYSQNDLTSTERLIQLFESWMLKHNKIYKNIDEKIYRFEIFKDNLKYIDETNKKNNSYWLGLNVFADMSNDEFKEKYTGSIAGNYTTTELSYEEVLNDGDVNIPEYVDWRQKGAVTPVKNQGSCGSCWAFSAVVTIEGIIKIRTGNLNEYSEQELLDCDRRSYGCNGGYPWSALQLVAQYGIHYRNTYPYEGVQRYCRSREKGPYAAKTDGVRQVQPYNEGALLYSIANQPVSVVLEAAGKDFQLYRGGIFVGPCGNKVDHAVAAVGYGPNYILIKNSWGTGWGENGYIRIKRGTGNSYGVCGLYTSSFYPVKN

Take `Nc1ccc(S(=O)(=O)Nc2ccnn2-c2ccccc2)cc1`: the activity change, negative = inhibition in assay [1] (setting [6]) came out at 4.82% [at 27.1 µM].
Consider `CC(=O)S[C@@H]1CC2=CC(=O)CC[C@]2(C)[C@H]2CC[C@@]3(C)[C@@H](CC[C@@]34CCC(=O)O4)[C@H]12`, for which the activity change, negative = inhibition in assay [1] (setting [6]) is -11%.
Turning to `Clc1ccc2nsnc2c1NC1=NCCN1`, the Potency entry in assay [2] is “inactive”. Besides, in assay [1] (setting [6]), the Potency entry is “inactive” and the activity change, negative = inhibition was -13.9%.
In the case of `CC(C)(Sc1cc(C(C)(C)C)c(O)c(C(C)(C)C)c1)Sc1cc(C(C)(C)C)c(O)c(C(C)(C)C)c1`, the Potency result in assay [1] (setting [6]) was “inactive”.
Turning to `CC(C)Cn1cnc2c(N)nc3ccccc3c21`, the Potency entry in assay [2] was “inactive”. For the same compound, in assay [1] (setting [6]), the Potency entry was “inactive” and the activity change, negative = inhibition amounted to 0.431% [at 27.1 µM].
In the case of `O=C(O)c1cccnc1`, the Potency result in assay [2] and in assay [1] (setting [6]) was “inactive” in each case. In addition, the activity change, negative = inhibition in assay [1] (setting [6]) is -20.2% [at 114 µM].
Take `Cc1cc(C)nc(NS(=O)(=O)c2ccc(N)cc2)n1`: in assay [1] (setting [6]), the Potency result is “inactive”.
As for `NC(CS)C(=O)O` (stereo unspecified), the activity change, negative = inhibition in assay [1] (setting [6]) is -4.89%.
In the case of `Nc1ccn(C[C@@H](CO)OCP(=O)(O)O)c(=O)n1`, the activity change, negative = cytotoxicity in assay [2] is 2.99% [at 0.702 µM] (inactive) and 4.32% [at 11.3 µM] (inactive). For the same compound, in assay [1] (setting [6]), the activity change, negative = inhibition is -18.8% [at 11.3 µM] and the outcome is “inactive [at 0.702 µM]”. The activity change, negative = viability loss in assay [3] was -0.956% [at 9.23 µM] (inactive). Moreover, in assay [4], the activity change, negative = cell killing is -8.19% [at 9.23 µM] (inactive).
Turning to `CC(=O)Oc1cc(C(C)C)c(OCCN(C)C)cc1C`, in assay [1] (setting [6]), the Potency entry was “inactive”.
On the same count and under the same terms, to `CCC[C@@H]1C[C@@H](C(=O)N[C@@H]([C@H]2O[C@H](SC)[C@H](O)[C@@H](O)[C@H]2O)[C@@H](C)O)N(C)C1` belongs “inactive”; to `CN[C@@H]1[C@H](O)[C@H](NC)[C@H]2O[C@@]3(O)C(=O)C[C@@H](C)O[C@H]3O[C@@H]2[C@H]1O`, “inactive”.
Regarding `NC(=O)c1cnccn1`, the Potency result in assay [2] was “inactive”. Moreover, in assay [1] (setting [6]), the Potency result was “inactive” and the activity change, negative = inhibition is -28%.
For `CCCCCCCCCCCCCCCCCCO`, in assay [1] (setting [6]), the activity change, negative = inhibition came to 0.247%.
Turning to `Nc1ccn([C@@H]2CS[C@H](CO)O2)c(=O)n1`, the Potency entry in assay [2] was “inactive”. In assay [1] (setting [6]), the Potency result is “inactive” and the activity change, negative = inhibition is -19.3% [at 114 µM].
Consider `NC(N)=NCCN1CCCCCCC1`, for which, in assay [1] (setting [6]), the outcome was “inactive [at 0.702 µM]”.
As for `COc1ccc2cc([C@H](C)C(=O)O)ccc2c1`, in assay [1] (setting [6]), the Potency result is “inactive”.
In the case of `COc1ccc2[nH]cc(CCNC(C)=O)c2c1`, the Potency result in assay [2] was “inactive”. Moreover, in assay [1] (setting [6]), the Potency result was “inactive” and the activity change, negative = inhibition is -6.18%.
In the case of `Cc1c(NC(=O)c2cccnc2)c(=O)n(-c2ccccc2)n1C`, the Potency entry in assay [1] (setting [6]) is “inactive”.
The same measure, in the same setting: to `O=C(O)CNC(=O)c1ccccc1` belongs “inactive”; to `CCCC(=O)OCOC(=O)C1=C(C)NC(C)=C(C(=O)OC)C1c1cccc(Cl)c1Cl` (stereo unspecified), “inactive”.
Turning to `Cc1ncc(CO)c(CO)c1O`, the activity change, negative = inhibition in assay [1] (setting [6]) was -1.83%.
Take `C[C@]12C=CC(=O)C=C1CC[C@@H]1[C@@H]2[C@@H](O)C[C@@]2(C)[C@H]1CC[C@]2(O)C(=O)CO`: the Potency result in assay [2] and in assay [1] (setting [6]) was “inactive” throughout. Also, in assay [1] (setting [6]), the activity change, negative = inhibition was -3.66%. The Potency in assay [5] was 13.6 µM (active).
`C[C@@H](CN1CC(=O)NC(=O)C1)N1CC(=O)NC(=O)C1`: the Potency result in assay [2] and in assay [1] (setting [6]) was “inactive” throughout. Moreover, the activity change, negative = inhibition in assay [1] (setting [6]) is -20%.
On to `NS(=O)(=O)c1cc2c(cc1C(F)(F)F)NC(Cc1ccccc1)NS2(=O)=O` (stereo unspecified), for which the Potency result in assay [1] (setting [6]) was “inactive”.
For `COc1ccc(C(=O)NCc2ccc(OCCN(C)C)cc2)cc1OC`, in assay [1] (setting [6]), the activity change, negative = inhibition was -12.5%.
For the compound `CC12CCC(CC1)C(C)(C)O2`, the Potency entry in assay [1] (setting [6]) is “inactive”.
For the compound `CC(=O)CC(c1ccccc1)c1c(O)c2ccccc2oc1=O` (stereo unspecified), in assay [2], the Potency entry was “inactive”. For the same compound, in assay [1] (setting [6]), the Potency entry is “inactive” and the activity change, negative = inhibition came to 0.432%.
Regarding `COC(=O)N/N=C/c1c[n+]([O-])c2ccccc2[n+]1[O-]`, the Potency result in assay [1] (setting [6]) was “inactive”.
Same read-out and setting: with `CN(C)CCOC(=O)COc1ccc(Cl)cc1` the entry was “inactive”.
Turning to `O=C(O)CSCC(=O)NC1CCSC1=O` (stereo unspecified), the Potency result in assay [2] is “inactive”. In assay [1] (setting [6]), the Potency entry was “inactive” and the activity change, negative = inhibition was -0.451%.
As to `O=C(CS(=O)Cc1ccco1)NC/C=C\COc1cc(CN2CCCCC2)ccn1` (stereo unspecified), in assay [1] (setting [6]), the Potency entry was “inactive”.
As to `Cn1nnc2c(C(N)=O)ncn2c1=O`, in assay [1] (setting [6]), the activity change, negative = inhibition was -15.9% and -14.8%.
Turning to `O=C(NC(Cc1cc(=O)[nH]c2ccccc12)C(=O)O)c1ccc(Cl)cc1` (stereo unspecified), the Potency entry in assay [2] and in assay [1] (setting [6]) was “inactive” throughout. For the same compound, the activity change, negative = inhibition in assay [1] (setting [6]) turned out to be 1.86%.
Turning to `CC(=O)Nc1ccc(S(=O)(=O)Nc2cc(C)on2)cc1`, the Potency entry in assay [1] (setting [6]) is “inactive”.
As for `CN1C[C@H](C(=O)N[C@]2(C)O[C@@]3(O)[C@@H]4CCCN4C(=O)[C@H](Cc4ccccc4)N3C2=O)C=C2c3cccc4[nH]cc(c34)C[C@H]21`, the activity change, negative = inhibition in assay [1] (setting [6]) was -28.9%.
For the compound `CCCCCN(C)CCC(O)(P(=O)(O)O)P(=O)(O)O`, the outcome in assay [2] is “inactive [at 11.3 µM]; also recorded: inactive [at 5.25 µM]”. For the same compound, the activity change, negative = inhibition was -11.4% in assay [1] (at 5.25 µM (top of the series)) and -30.6% in assay [1] (at 11.3 µM (top of the series)). The outcome with Papain (Carica papaya) was inactive.
For `Cc1ncc([N+](=O)[O-])n1CC(C)O` (stereo unspecified), the Potency result in assay [2] is “inactive”. Besides, the activity change, negative = inhibition in assay [1] (at 57.1 µM (top of the series)) was -6.83%; in assay [1] (at 114 µM (top of the series)), -38.4%.
Consider `CN1C(C(=O)Nc2ccccn2)=C(O)c2ccccc2S1(=O)=O`, for which, in assay [5], the Potency is 21.5 µM (active).

The record behind these values is PubChem BioAssay (NCATS).
